About 14,000 (4.5%) of roughly 310,000 compounds showed an effect of 50% or more. Effects have a minus sign here. Many of the other results were omitted from the sample, so strong results are more common in it than they were.
target: human ether-à-go-go-related gene (hERG) potassium channel (human, UniProt Q12809); assay: primary screen, population patch clamp on CHO cells stably expressing hERG; higher = less effect of the substance
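Also: peak tail current of the secondary pulse compared with the same well before compound.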

human ether-à-go-go-related gene (hERG) potassium channel, sequence (Q12809 whole entry, looked up): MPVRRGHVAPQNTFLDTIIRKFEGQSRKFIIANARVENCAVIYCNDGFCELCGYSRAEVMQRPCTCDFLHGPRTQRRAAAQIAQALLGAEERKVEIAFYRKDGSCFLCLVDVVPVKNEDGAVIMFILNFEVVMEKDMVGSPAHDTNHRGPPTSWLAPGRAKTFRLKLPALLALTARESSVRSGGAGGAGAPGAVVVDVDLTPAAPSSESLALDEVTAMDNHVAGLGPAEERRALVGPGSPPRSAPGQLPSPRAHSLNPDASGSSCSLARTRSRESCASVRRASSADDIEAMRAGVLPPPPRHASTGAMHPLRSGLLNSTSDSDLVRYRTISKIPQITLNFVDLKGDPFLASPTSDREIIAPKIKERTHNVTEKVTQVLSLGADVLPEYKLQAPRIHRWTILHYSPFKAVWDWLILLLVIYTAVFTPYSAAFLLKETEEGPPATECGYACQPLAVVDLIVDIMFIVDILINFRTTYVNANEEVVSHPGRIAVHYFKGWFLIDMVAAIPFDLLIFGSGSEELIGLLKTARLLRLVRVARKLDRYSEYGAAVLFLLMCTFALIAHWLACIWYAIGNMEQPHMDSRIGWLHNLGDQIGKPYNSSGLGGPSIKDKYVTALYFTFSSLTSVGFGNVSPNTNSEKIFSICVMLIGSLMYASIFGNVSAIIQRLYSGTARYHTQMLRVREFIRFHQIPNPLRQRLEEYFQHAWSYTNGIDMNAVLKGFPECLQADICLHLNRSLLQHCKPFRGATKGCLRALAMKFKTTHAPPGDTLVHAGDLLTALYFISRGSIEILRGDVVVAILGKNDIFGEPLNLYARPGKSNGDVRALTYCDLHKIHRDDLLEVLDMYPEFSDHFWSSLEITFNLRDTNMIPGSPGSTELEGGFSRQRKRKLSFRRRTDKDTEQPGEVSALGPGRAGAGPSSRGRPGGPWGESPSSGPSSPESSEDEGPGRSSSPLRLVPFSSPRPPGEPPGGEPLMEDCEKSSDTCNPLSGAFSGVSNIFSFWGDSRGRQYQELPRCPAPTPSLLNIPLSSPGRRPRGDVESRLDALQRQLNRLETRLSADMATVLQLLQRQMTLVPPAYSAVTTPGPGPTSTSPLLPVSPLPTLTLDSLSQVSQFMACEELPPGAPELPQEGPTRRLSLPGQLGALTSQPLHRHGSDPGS

Row | SMILES | hERG current change (%, negative = inhibition) at 10uM [%]
1 | CCOCCCNC(=O)c1cccc(OC2CCN(S(C)(=O)=O)CC2)c1 | 12.6
2 | CCc1nc(NCCO)c(C#N)c2c1CCCC2 | 13.4
3 | Cl.Clc1ccccc1CSc1nnc([C@@H]2CCCN2)o1 | 15.1
4 | COc1ccc(Cl)cc1NC(=S)N(Cc1cccnc1)Cc1ccco1 | -73.8
5 | COc1cc(CNc2ccc(N3CCOCC3)cc2)cc(Br)c1OC | -23.4
6 | Cc1cc(C)c(OCC(=O)N/N=C/c2ccco2)c(C)c1 | -3.8
7 | CC(=O)N1CCN(c2ccc(NC(=O)c3cccc(Cl)c3Cl)cc2)CC1 | -8.8
8 | COc1ccc(S(=O)(=O)N2CCCCCC2)cc1C(=O)N(C)Cc1ccc(Cl)cc1Cl | -23.1
9 | CC(Oc1ccccc1)C(=O)Nc1cccc([N+](=O)[O-])c1 (centres unmarked) | -22
10 | CN(C)S(=O)(=O)N1CCN(C(=O)c2cccs2)CC1 | 7.17
11 | Cc1ccccc1C(=O)NC1CC2CCCC(C1)N2Cc1ccc(Cl)cc1 (centres unmarked) | -71
12 | O=S(=O)(c1cccc(S(=O)(=O)N2CCC(n3nnc4ccccc43)CC2)c1)N1CCCCC1 | -55.7
13 | COc1ccc(C)cc1N/C(N)=N/c1nc(C)cc(C)n1 | -74.4
14 | NC(=O)c1ccccc1NC(=O)CN1CCN(Cc2ccc(Cl)cc2Cl)CC1 | -76.1
15 | CCC(=O)N1C(Cc2ccccc2)COC1(C)C (centres unmarked) | -73.4
16 | COC(=O)/C(=C/N(C)C)C(=O)N1CCN(c2ccc(Cl)c(Cl)c2)CC1 | -25
17 | CC1CCC(NC(=O)c2cc(C3CC3)nn2-c2ccccc2)CC1 (centres unmarked) | -34.9
18 | Fc1cccc(Nc2nc3ccccc3n3cnnc23)c1 | 4.55
19 | COc1ccc(OC)c(NC(=O)CCN2CCN(c3ccccc3OC)CC2)c1 | 2.82
20 | CCCC(O)(CCN1CCOCC1)c1ccc(Cl)cc1 (centres unmarked) | 3.77
21 | CCN(CC)CCNC(=O)c1cc2cc(Br)ccc2s1 | -61.1
22 | COc1ccc(CCNC(=O)C23CN(Cc4ccccc4)CC2C(c2ccc([N+](=O)[O-])cc2)=NO3)cc1 (centres unmarked) | -74.8
23 | Cc1nn2c(C(F)(F)F)cc(-c3ccc(Cl)cc3)nc2c1C(=O)N1CCOCC1 | -13.6
24 | Fc1ccc(C2=CC(c3ccco3)n3nnnc3N2)cc1 (centres unmarked) | -6.76

Row | SMILES | hERG current change (%, negative = inhibition) at 10uM [%]
25 | O=C(COCc1cc(-c2ccc3c(c2)OCO3)on1)Nc1cccnc1 | 10
26 | CCOC(=O)c1c(CN2CCCCC2)oc2ccc(OC)cc12 | -61.6
27 | COc1ccc(-c2cn(-c3ccccc3)c3[n+]2CCS3)cc1 | -38
28 | CCCCOc1ccc(-c2nnc(N)s2)cc1 | 2.84
29 | CC(/C=C/c1ccco1)=N\NC(=O)CNc1cccc(C)c1 | 18.1
30 | Cc1cc(CNC(=O)c2cccc([N+](=O)[O-])c2)c2ccccc2n1 | 6.72
31 | Cc1nnc(NC(=O)CSc2nnc(-c3ccc(S(=O)(=O)N4CCCC4)cc3)n2C)s1 | -3.39
32 | O=C1c2ccccc2S(=O)(=O)c2cc(C(=O)N3CCN(c4ccc(Cl)cn4)CC3)ccc21 | -33.1
33 | CCOC(=O)C1=C(c2ccccc2)Nc2ncnn2C1c1ccc(OC)c(OC)c1OC (centres unmarked) | -5.55
34 | COc1ccccc1C(CC(=O)Nc1nccs1)c1ccco1 (centres unmarked) | 2.68
35 | CC1(C(=O)N2CCC(CO)(Cc3cccc(C(F)(F)F)c3)CC2)CC1 | 4.02
36 | O=C(CN1CCN(Cc2ccc(F)cc2)CC1)Nc1ccccc1F | -35.2
37 | CN(C(=O)CSc1nnc(C2CC2)n1C1CC1)C1(C#N)CCCCC1 | -5.85
38 | CC(C)[NH+]1CCC2(CC1)C(C#N)=C(N)NC([S-])=C2C#N | -4.59
39 | O=Cc1ccc2noc(-c3ccc(Cl)cc3)c2c1 | -1.22
40 | Cl.O=C(c1ccc(F)cc1)C(CN1CCOCC1)c1ccccc1 (centres unmarked) | -12.3
41 | CCN(CC)CCOCCOC(=O)C(CC)(CC)c1ccccc1 | -9.35
42 | COc1cc(CNCCCN2CCOCC2)c(Br)cc1OCC(=O)Nc1ccccc1C | -15.3
43 | Cc1ccc(/C=C(/C#N)c2nc(CCN3C(=O)c4ccccc4C3=O)cs2)cc1 | 21.6
44 | COc1cccc(-c2cc(C(=O)Nc3ccccc3)c3ccccc3n2)c1 | 8.07
45 | COc1ccccc1N1CCN(C(=O)c2cc3c(=O)n4cccc(C)c4nc3s2)CC1 | -11.2
46 | Cc1ccc2[nH]cc(CCCN3C(=O)c4ccccc4C3=O)c2c1 | -51.4
47 | O=C(c1ccc2c(c1)N(Cc1ccc(F)cc1)CCS2)N1CCC2(CC1)OCCO2 | -57.1

— PMC4336329 (PLoS ONE, 2015)
